# Wnt act – activators of Wnt/beta-catenin signaling. actives 1.2% (n = 300,000). activation, % at 9.35 µM. AID 743398. Wnt/beta-catenin reporter cell assay, activator, plate reader; in the data active = activation above about 30%, passing the limit was not always enough; inconclusive = no clear call, values can overlap the other calls;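 note: 0% = neutral control wells and 100% = positive control wells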
# MITF TRPM1 HTS – activators of MITF-driven TRPM1 promoter activity in SK-MEL-5 cells; SK-MEL-5 TRPM1-promoter luciferase, 24 h; % of positive control, neutral wells = 0; activation, % at 12.5 µM; actives 0.75% (n = 300,000); AID 588334;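 active = mean activation of at least 80% with every replicate also reaching 80%; inconclusive = mean reaches 80% but some replicate falls short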;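 note: 0% = neutral control wells and 100% = parthenolide positive control wells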
# rRNA inh HTS – inhibits bacterial ribosomal RNA function over humanized ribosomes; actives 1.6% (n = 350,000); GFP signal change (wild-type ribosome), % (test concentration not listed); AID 720706; E. coli WT GFP vs humanized-ribosome RFP mutants, fluorescence, 24 h; active compounds read low; DMSO median 0, no signal -100;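 active = significant combined selectivity score with lowered wild-type GFP, culture density cut under 30%, mutant RFP and density less affected; inactive = any of these conditions unmet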
# esBAF inh – SWI/SNF esBAF complex inhibition; AID 602393; mouse ES cells, Bmi1-luciferase knock-in reporter, 24 h; 100% = twice the neutral-well signal; actives 2% (n = 350,000); reporter increase, % at 12.5 µM; in the data active = activation above about 40%; inconclusive = no clear call, values can overlap the other calls;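 note: 0% = median of the plate's neutral control wells and 100% = double that signal; a rise in the Bmi1 reporter signal indicates esBAF inhibition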
# MLL AF4-AF9 inh – blocks AF4 peptide binding to human AF9 | AID 651704 | actives 0.47% (n = 350,000) | AlphaScreen, biotin-AF4 peptide binding to FLAG-AF9 | P42568 | inhibition, % at 10 µM;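 active = every replicate reaching a set inhibition limit, whatever the replicate mean, cut at about 25% in these data; inconclusive = mean inhibition reaches that limit but some replicates miss it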;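 note: 0% = plate neutral control median and 100% = total signal loss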
# Target sequence (P42568 whole entry, looked up): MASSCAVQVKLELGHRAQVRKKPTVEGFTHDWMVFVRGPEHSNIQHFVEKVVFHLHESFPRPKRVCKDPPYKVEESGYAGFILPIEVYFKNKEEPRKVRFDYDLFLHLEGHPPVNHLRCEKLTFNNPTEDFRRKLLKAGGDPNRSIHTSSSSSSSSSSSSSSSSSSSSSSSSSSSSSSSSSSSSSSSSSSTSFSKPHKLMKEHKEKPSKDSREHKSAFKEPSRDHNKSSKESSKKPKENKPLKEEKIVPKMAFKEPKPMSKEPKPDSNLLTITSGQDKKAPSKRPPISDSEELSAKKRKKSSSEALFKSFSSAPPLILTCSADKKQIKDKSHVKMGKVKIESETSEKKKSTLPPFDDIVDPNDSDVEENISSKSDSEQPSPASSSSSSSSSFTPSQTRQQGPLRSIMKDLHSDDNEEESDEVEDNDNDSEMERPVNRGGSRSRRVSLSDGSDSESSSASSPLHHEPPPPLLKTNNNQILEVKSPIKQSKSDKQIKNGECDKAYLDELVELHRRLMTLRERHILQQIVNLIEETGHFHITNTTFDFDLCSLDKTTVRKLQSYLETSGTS
# Active calls of the source: *; ? = inconclusive; · = no result given. In the library only some 3.7% were active in any assay of this set; here they are far more common.
SMILES,Wnt act,MITF TRPM1 HTS,rRNA inh HTS,esBAF inh,MLL AF4-AF9 inh
C=CCSc1nnc(-c2nnc(SCC=C)n2-c2ccccc2)n1-c1ccccc1,2,-9,·,5,·
C=CCCC(=O)Nc1ccc(Br)cn1,0,-3,8,·,-3
C/C(=N\NC(=O)COc1ccccc1-c1ccccc1)c1ccc(O)cc1O,-7,-20,-25,·,-1
O=C(CSc1nnc(C2CC2)n1C1CC1)c1ccc(Br)s1,33*,71,-28*,56*,-6
CC(NC(=S)Nc1ccc([N+](=O)[O-])cc1)c1ccncc1 (configuration not stated),-1,2,-27*,·,5
O=C(Nc1ccc(Cl)c(S(=O)(=O)N2CCOCC2)c1)c1ccc2c(c1)OCO2,0,-8,-23*,17,-2
CSc1nnc(C(C)(C)C)c(=O)n1/N=C/c1ccccc1O,1,-12,9,·,-13
COc1ccccc1CN1CC(C(=O)NCCCc2ccc(F)cc2)CCC1=O (configuration not stated),-2,5,-3,-1,42*
O=C(Nc1cc2c(cc1Cl)OCCCO2)c1ccc(F)cc1,51*,76,·,·,·
Cc1csc(SCC(=O)Nc2nncs2)n1,0,7,10,·,-2
Cc1ccccc1C(=O)O/N=C(\N)c1ccc([N+](=O)[O-])cc1,25,·,5,57*,6
COc1cc(/C=C/C(=O)OCC(=O)Nc2ccc3c(c2)OCO3)ccc1O,-1,-2,-12,4,4
CNc1snc(C)c1C(=O)OC(C)C(=O)c1ccc(F)cc1 (configuration not stated),-3,-1,-24*,-1,-3
CNC[C@H]1OCCCC[C@@H](C)Oc2ccc(NC(=O)NC(C)C)cc2C(=O)N([C@H](C)CO)C[C@H]1C,·,·,7,·,-3
N#C/C(=C\c1ccco1)C(=O)Nn1cnnc1,0,9,6,-3,-1
CCOC(=O)c1ccccc1NC(=O)COC(=O)CN1C(=O)NC2(CCCC2)C1=O,3,-6,-32*,1,-3
O=C(Nc1ccc2c(c1)ncn2C1CCCCC1)c1ccco1,45*,·,·,?,·
CCOC(=O)c1cnn(-c2ccccc2)c1NC(=O)CN1CCCCC1,41*,·,5,-5,-1
CN(C)c1ccc(NC(=O)N2CCOCC2)cc1,8,23,·,55*,·
CCOC(=O)C(C)Sc1nnc2n1C(C)(C)Cc1ccccc1-2 (configuration not stated),-1,1,-22*,3,·
CC(=O)c1ccc(-n2c(SCC(=O)c3c[nH]c4ccccc34)nc3ccccc3c2=O)cc1,45*,-9,11,·,-4
COC(=O)c1c(NC(=O)CN2CCOCC2)sc2c1CCC(C)C2 (configuration not stated),·,?,·,62*,·
CC1CCc2c(sc(NC(=O)C3CCCO3)c2C#N)C1 (configuration not stated),7,128*,-19,?,-1
COc1cc(NC(=O)c2cc3sccc3n2C)cc(OC)c1,?,77,·,42*,·
CCOC(=O)C(C)N1C(=O)S/C(=C/c2cc(C)n(-c3ccncc3)c2C)C1=O (configuration not stated),1,0,-30,10,24
SMILES,Wnt act,MITF TRPM1 HTS,rRNA inh HTS,esBAF inh,MLL AF4-AF9 inh
O=C(c1ccco1)N1CCC(c2ccccc2)C1 (configuration not stated),·,?,·,54*,·
O=C(Nc1ccc(C(F)(F)F)cc1)c1ccccc1Br,6,66,6,55*,-8
CN(C)c1ccc2c(c1)[C@@H]1C[C@H](CC(=O)NCCN3CCCCC3)O[C@H](CO)[C@@H]1O2,·,·,3,0,12
COc1ccc(C(=O)c2c(C)oc3ccc(O)cc23)c(OC)c1,2,-8,-2,4,-1
CC[C@]12C(=O)N(C)C[C@H]([C@@H]3C(=O)N(C)C(=O)[C@@H]31)N2C(=O)c1ccc(C)cc1,-2,4,9,7,51*
COc1ccc(CNC(=O)CN(C)S(=O)(=O)c2ccc(Br)s2)cc1,-1,0,-4,-4,-1
CC(=O)c1cccc(NC(=O)c2noc3c2CCc2ccccc2-3)c1,33*,?,14,17,-13
CN(C(=O)CSc1ncnc2sccc12)C1CCS(=O)(=O)C1 (configuration not stated),-2,-4,·,-1,0
CC(=O)c1ccc(NC(=O)N2CCc3ccccc3C2)cc1,16,78,-12,·,-2
CSc1nsc(SCC(=O)Nc2ccc(NC(C)=O)cc2)n1,2,13,4,12,0
COCCNCC(O)CON=C1c2ccccc2-c2ccccc21 (configuration not stated),1,-8,-7,·,1
CN(Cc1ccc(F)cc1)Cc1nc(-c2cnccn2)no1,3,1,13,-5,0
COc1ccccc1C(=O)Nc1ccc2c(c1)OCCO2,·,37,·,59*,·
Cc1ccc(-c2ccnc3c(Cl)c(C)nn23)cc1,0,-10,9,14,51*
Cc1[nH]n(-c2ccccc2)c(=O)c1C(c1cccc([N+](=O)[O-])c1)c1c(C)[nH]n(-c2ccccc2)c1=O,3,-4,-46*,·,13
O=C(O)/C=C/C(=O)NNC(=O)c1ccc(Cl)cc1Cl,-1,3,10,·,1
COc1ccc(S(=O)(=O)Nc2ccc3c(c2)C(=O)N([C@@H](C)CO)C[C@@H](C)[C@@H](CN(C)C(=O)c2ccncc2)OCCCC[C@H](C)O3)cc1,·,·,2,-4,-1
O=C(Nc1ccccn1)c1ccc(=O)[nH]n1,·,17,·,·,·
CCC(C)N1C(=O)S/C(=C/c2ccc(N3CCOCC3)cc2C)C1=O (configuration not stated),1,91*,-20,·,26*
COC(=O)C1=C(C)N(Cc2ccc(C(F)(F)F)cc2)C(=NCc2ccc(OC)cc2)NC1c1ccccc1 (configuration not stated),-8,·,-58,·,17
COc1ccc(C(=O)Nc2cccc3c2CCCC3)cc1,3,·,3,48*,-3
O=C(N/N=C/c1ccc(OC(=O)c2ccccc2Cl)cc1)c1ccccn1,·,96*,·,·,·
N#Cc1ccccc1NC(=O)CSC1=Nc2ccccc2C2CC=NN12 (configuration not stated),47*,-18,12,3,-5
CCC1(CC)Nc2ccccc2C(=O)N1c1ccc(OC)cc1,53*,42,7,·,0
COc1ccc(/C(N)=N/OC(=O)c2cccc([N+](=O)[O-])c2)cc1,·,25,·,64*,·
SMILES,Wnt act,MITF TRPM1 HTS,rRNA inh HTS,esBAF inh,MLL AF4-AF9 inh
FC(F)(F)c1ccccc1Cc1c(-c2ccccc2)nc2ccc(Br)cn12,0,·,-27*,39,-2
C/C(N)=C(/C#N)C(=O)CSc1cc(C)c2cc(C)cc(C)c2n1,1,11,7,-1,-3
O=C(NC(=O)c1ccc(F)cc1F)Nc1ccc(Cl)cc1,33*,64,9,·,-2
Cc1nccc(-c2ccc3c(c2)OCO3)n1,4,-1,10,·,-2
O=S(=O)(Nc1ccc(F)cc1)c1ccc(NS(=O)(=O)c2cccs2)cc1,-2,-7,-1,-9,-4
Cc1ccc(-n2cc(CN3CCN(Cc4nccn4C)CC3)c(-c3cccc(C)c3)n2)cc1,2,32,-46,11,29*
CS(=O)(=O)N1CCc2cc(NC(=O)c3ccc(Cl)cc3Cl)ccc21,2,9,-24*,·,-2
COc1ccc(-c2nc(C#N)c(NCc3ccco3)o2)cc1,14,30,-26,39,2
COc1ccc(-n2c(=O)c(NC(=O)c3ccccc3)c3n(c2=S)CCCCC3)cc1,0,-1,5,·,1
